Test results reported in PubChem BioAssay (NCI).
About 79,000 compounds went through this panel and 15% of them were active in at least one assay; those are over-represented in the sample as a whole. Rule as the data show it: active = growth inhibition above about 70%; inactive = the rest. Where a SMILES comes first, the peptide text is derived from it. [ ]: non-standard residue; d: D form. The star is where a group is joined. Nle = CCCC[CH](N)C(=O)O; Cbz = O=C(OCc1ccccc1)*

Columns and labels:
[1] = NCI Yeast Anticancer Drug Screen. Data for the rad50 strain (AID 155);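 also: 0% = growth of vehicle-only cultures of the same strain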; conditions: S. cerevisiae rad50 strain growth inhibition; at 50.0 µM; stronger effect = higher value
Summary of the method: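 Compounds were tested on a yeast strain with an engineered DNA damage repair alteration; the reported value is growth inhibition normalised to vehicle treatment.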

[2] = NCI Yeast Anticancer Drug Screen. Data for the mec2-1 strain (AID 157); conditions: S. cerevisiae mec2-1 strain, at 50.0 µM, stronger effect = higher value
Summary of the method: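 Strain: mec2-1 (DNA repair/cell cycle alteration). Compound exposure, then growth measured; inhibition expressed relative to vehicle.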

[3] = NCI Yeast Anticancer Drug Screen. Data for the sgs1 mgt1 strain (AID 161);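 also: 0% = growth of cultures given vehicle only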; conditions: S. cerevisiae sgs1 mgt1 strain, at 50.0 µM, stronger effect = higher value
Summary of the method: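 Genetically altered yeast, compound exposure, growth inhibition relative to vehicle.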

[4] = NCI Yeast Anticancer Drug Screen. Data for the cln2 rad14 strain (AID 165);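 also: 0% = growth equal to vehicle treated cultures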; conditions: S. cerevisiae cln2 rad14 strain, at 50.0 µM, stronger effect = higher value
Summary of the method: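 Compounds are applied to the cln2 rad14 yeast strain, and growth is then compared with that of vehicle-treated cultures to give inhibition.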

[5] = NCI Yeast Anticancer Drug Screen. Data for the bub3 strain (AID 167); conditions: S. cerevisiae bub3 mutant strain, at 50.0 µM, stronger effect = higher value
Summary of the method: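 Growth of a checkpoint-deficient yeast mutant is measured after compound exposure. Values represent inhibition relative to vehicle.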

[6] = NCI Yeast Anticancer Drug Screen. Data for the mlh1 rad18 strain (AID 175); conditions: S. cerevisiae mlh1 rad18 strain growth inhibition; at 50.0 µM; stronger effect = higher value
Summary of the method: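 Read-out is yeast growth inhibition, calculated against vehicle-only controls. The compound was applied to a strain engineered with DNA damage repair alterations.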

Measured: growth inhibition

CC1OC(c2ccc(Cl)cc2Cl)OC1C (stereo not given)
inactive: [1] 6.45% | [2] -0.9% | [3] 2.65% | [4] 0.7% | [5] 0.95% | [6] 1.5%

O=C(O)CCCc1ccc2c(c1)CC1(C2)Cc2cc3c(cc2C1)CCCC3
inactive: [1] -11.7% | [2] -32.4% | [3] -16.9% | [4] 24.2% | [5] 18.4% | [6] 7.4%

CC1OCOC(CO)C(O)C1O (stereo not given)
inactive: [1] -18.5% | [2] 1.55% | [3] 17.5% | [4] -32% | [5] -3% | [6] -5.8%

O=C(NC(Cc1ccccc1)C(=O)N1CCOCC1)c1ccccc1 (stereo not given)
inactive: [1] 6.1% | [2] 12.6% | [3] -1.35% | [4] 3.2% | [5] 1.85% | [6] -0.35%

CC[O-].CC[O-].O=C1C=C([O-])C(=O)c2ccccc21.O=C1C=C([O-])C(=O)c2ccccc21.[Ti+4]
inactive: [1] 17.3% | [2] 14.3% | [3] 15.4% | [4] 26.2% | [5] 30.4% | [6] 4.9%

NC(=O)C(=O)N/N=C1\C(=O)N(c2ccc(Cl)cc2Cl)C(=O)C1C(=O)Nc1ccc(Cl)cc1Cl (stereo not given)
inactive: [1] -0.65% | [2] -0.55% | [3] -15.5% | [4] 22.4% | [5] -14.2% | [6] -16.3%

OC(CCN1CCC2CCC(C2)C1)(c1ccccc1)c1ccco1 (stereo not given)
inactive: [1] 7.75% | [2] -3.15% | [3] -5.25% | [4] -15.6% | [5] -0.05% | [6] -4.75%

CCO/C=C1/N=C(Cc2ccccc2)OC1=O
inactive: [1] 18.4% | [2] -2.05% | [3] 7.65% | [4] 23.4% | [5] 3.65% | [6] 13%

Nc1cc(=O)n(-c2ccccc2)nc1Cl
inactive: [1] 2.05% | [2] 4.4% | [3] -2.25% | [4] -18.6% | [5] 3.1% | [6] 0.2%

Cc1ccc(S(=O)(=O)CCC(=O)c2ccc([N+](=O)[O-])cc2)cc1
inactive: [1] 9.35% | [2] 20.1% | [3] 14.8% | [4] 6.65% | [5] 3.05% | [6] 16.9%

C#Cc1cccc(N=Cc2cc(Br)cc(OC)c2O)c1
inactive: [1] -23.4% | [2] -6.7% | [3] 1.3% | [4] 4.8% | [5] 5% | [6] 3.95%

Cc1ccc(NC(=O)c2ccccc2[N+](=O)[O-])cc1
inactive: [1] 12.5% | [2] 15.8% | [3] 0.1% | [4] 20.4% | [5] -2.1% | [6] -10.2%

CC(C)=CCCc1ccc2c(c1)C(=O)c1cc3c(cc1C2=O)OCO3
inactive: [1] -13.9% | [2] 15.1% | [3] 21.1% | [4] 9.6% | [5] 10.6% | [6] -2.1%

O=C1C=C(Nc2ccccc2C(=O)CC(=O)C(=O)Nc2ccc(Cl)c(Cl)c2)c2ccccc2C1=O
inactive: [1] -14.1% | [2] 5.7% | [3] 3.2% | [4] -30.9% | [5] -24.2% | [6] -7.15%

Cc1cc(C)c(OC(=O)c2ccc(C(=O)Oc3c(C)cc(C)cc3C)cc2)c(C)c1
inactive: [1] 13.8% | [2] -1.65% | [3] -4.85% | [4] 0.25% | [5] -1.6% | [6] 14.9%

CCOC(=O)NC(=O)c1cn(CCN2CCN(C(=O)NCCCCCCNC(=O)N3CCN(CCn4cc(C(=O)NC(=O)OCC)c(=O)n(CCN(CC)CC)c4=O)CC3)CC2)c(=O)n(CCC(CC)CC)c1=O
inactive: [1] -10.1% | [2] 8.7% | [3] -6.65% | [4] -20.9% | [5] 2.5% | [6] -31.5%

CC(C)OC(=O)CC#N
inactive: [1] -4.55% | [2] -9.55% | [3] -7.7% | [4] -28.7% | [5] 0.6% | [6] 14.8%

O=C(O)CN1C(=O)c2ccccc2C1=O
inactive: [1] -8.75% | [2] -15.7% | [3] -5.5% | [4] -25.7% | [5] -27.6% | [6] -20.3%

CC(=O)CC(=O)NN(C)C
inactive: [1] -4.8% | [2] -32.4% | [3] -28.9% | [4] 8.5% | [5] -36.4% | [6] 9.85%

COc1cc(C(=O)O)cc(OC)c1OC(C)=O
inactive: [1] 6.65% | [2] -7% | [3] 3.8% | [4] 9% | [5] -34.7% | [6] -8.65%

Brc1cc2[nH]c(-c3ccccc3)c(Br)c2c(Br)c1Br
inactive: [1] 59% | [2] 36.5% | [3] 68.5% | [4] 39.2% | [5] 14.3% | [6] 69%

CCCCC(NC(=O)C(Cc1ccccc1)NC(=O)OCc1ccccc1)C(=O)O (stereo not drawn) (Cbz-Phe-[Nle]-OH; configuration not given here)
inactive: [1] 5.9% | [2] -1.2% | [3] -4.3% | [4] -31.8% | [5] -3.2% | [6] 9.05%

O=C1NC(=S)N(c2ccccc2)C1=O
inactive: [1] -19.4% | [2] -7.65% | [3] -24.2% | [4] -30.2% | [5] -2.5% | [6] -11.8%

CC(C)(C)OC(=O)NC(CCCCNC(=O)OCc1ccccc1)C(=O)NCCNc1ccc(NCCNC(=O)C(CCCCNC(=O)OCc2ccccc2)NC(=O)OC(C)(C)C)c2c1C(=O)c1ccccc1C2=O (stereo not given)
inactive: [1] -3.7% | [2] 0.1% | [3] -27.4% | [4] -1.4% | [5] -31.6% | [6] -52.8%

CCOC(=O)C(=O)SCC(NC(=O)OCc1ccccc1)C(=O)O (stereo not given)
inactive: [1] -12.9% | [2] -4.95% | [3] 11.7% | [4] -1.95% | [5] 7.75% | [6] -12.2%

O=S1(=O)C(c2ccc(F)cc2)=C(O)c2cc3ccccc3nc21
inactive: [1] 29.2% | [2] 30.9% | [3] 27% | [4] 21.4% | [5] -8.85% | [6] 23.2%

Cc1cccc(/C=N/Nc2ccc([N+](=O)[O-])cc2[N+](=O)[O-])c1C
inactive: [1] 11.2% | [2] -6% | [3] -5.1% | [4] -11.2% | [5] -15.6% | [6] 4%

CCOC(=O)CC(O)(c1ccccc1)c1ccccc1
inactive: [1] -30.9% | [2] -47.4% | [3] 7.35% | [4] 5.1% | [5] -25.2% | [6] -31.5%

CCCCCC(CCCCC)=C(C#N)C(=O)OCC
inactive: [1] -6.15% | [2] 21.1% | [3] 7.55% | [4] -19.4% | [5] 19.9% | [6] 25.8%

COC(=O)/C=C/c1cccc([N+](=O)[O-])c1
inactive: [1] -3.55% | [2] -2.25% | [3] 20.7% | [4] -48.8% | [5] -0.7% | [6] -18.3%

Cc1ccc2cccc(CCOC(=O)c3ccc([N+](=O)[O-])cc3)c2c1
inactive: [1] -13.5% | [2] -19.1% | [3] -15.3% | [4] -19.1% | [5] -8.35% | [6] 4.7%

Cc1ccc(C(=O)c2ccccc2C(=O)O)cc1C(=O)O
inactive: [1] 8.9% | [2] 11.1% | [3] 1.15% | [4] 2.7% | [5] 10.2% | [6] -7.05%

O=C(O)c1cccc(C(=O)O)c1C(=O)O.[NH-]C1CCCCC1[NH-].[Pt+2]
inactive: [1] -17.8% | [2] 0.1% | [3] -15.5% | [4] 22.1% | [5] 7.8% | [6] -34.3%

CCNN(CC)C(N)=O
inactive: [1] 5.2% | [2] -5% | [3] 0.4% | [4] 7.6% | [5] -13.2% | [6] -1.25%

CC1=C(C(=O)Nc2ccc([N+](=O)[O-])cc2)C(c2ccc3c(c2)OCO3)C(C(=O)Nc2ccc([N+](=O)[O-])cc2)=C(C)N1
inactive: [1] 8.65% | [2] 15.3% | [3] 21.6% | [4] 24.4% | [5] 10.2% | [6] 7.05%

CC(=O)Nc1cc(-c2ccccc2)ccc1O
inactive: [1] 56.7% | [2] 30.1% | [3] 56.8% | [4] 32.2% | [5] 40.2% | [6] 57.4%

COc1cc(C(=O)NC(CCN)(c2ccccc2)c2ccccc2)cc(OC)c1OC
inactive: [1] -2.55% | [2] 30.4% | [3] 14.4% | [4] 10.4% | [5] 43.2% | [6] 29.8%

CCOC(=O)c1cc(C)[nH]n1
inactive: [1] -37.9% | [2] -26.1% | [3] -6.75% | [4] -11.7% | [5] -26.9% | [6] 2.15%

COc1cc2ccc1-c1cc(ccc1O)CC1c3cc4c(cc3CCN1C)Oc1c(OC)cc3c(c1O4)C(C2)N(C)CC3 (stereo not given)
inactive: [1] 1% | [2] -7.15% | [3] -18.5% | [4] -1.7% | [5] -6.15% | [6] 0.25%

CC1=NN(c2cc(Cl)c(S(=O)(=O)O)cc2Cl)C(=O)C1N=Nc1ccc(S(=O)(=O)O)cc1 (stereo not given)
inactive: [1] -6.3% | [2] -19.8% | [3] -8% | [4] 2.05% | [5] -5.8% | [6] -0.9%
